Screens from PubChem BioAssay.
IMPase Li cell – membrane-permeable IMPase blocker, potentiated with lithium | Potency, µM (top dose mostly 59.4 µM), for inactives: at the top dose activity, negative = IMPase inhibition, actives largely listed as inhibitors | actives 0.35% (n = 210,000) | CHO-M1 cells, IP1 TR-FRET (IP-One), carbachol + lithium;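 also: IP1 builds up when IMPase is blocked and the TR-FRET signal falls; potency is read from the fitted curve at half-maximal effect; plate controls were basal vehicle for no effect and high inhibitor control for full effect; nearly all actives have a fitted effect of over 50% in size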
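CHO-M1, 2000 cells/well, 16–30 h culture; cpd + low Li+, 30 min 37C; lysis with d2-IP1/Eu-anti-IP1 Ab, 10 min RT; TR-FRET 665/620 ratio and 620 channel; AC50 via Hill.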
IMPase inh – cell-permeable inhibitors of inositol monophosphatase (IMPase); CHO-M1 cells, IP1 accumulation, HTRF TR-FRET ratio; inhibition (IP1 accumulation), % at 46.1 µM; 120,000 tested, under 10 active; P97697; active = well fitted curve in the direction sought with a large enough effect in the signal ratio, not every such curve was filed as active; inconclusive = small, poorly fitted or top-dose-only effect, or a change in a side signal; inactive = no such curve, though single readings can be large or run the other way; the % refers to the signal ratio;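 also: cells stimulated with carbachol in lithium chloride buffer; plate controls were DMSO basal wells for no effect and reference inhibitor wells for full effect; higher means more IMPase inhibition seen as more IP1 and lower FRET ratio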
Target sequence (P97697 whole entry, looked up): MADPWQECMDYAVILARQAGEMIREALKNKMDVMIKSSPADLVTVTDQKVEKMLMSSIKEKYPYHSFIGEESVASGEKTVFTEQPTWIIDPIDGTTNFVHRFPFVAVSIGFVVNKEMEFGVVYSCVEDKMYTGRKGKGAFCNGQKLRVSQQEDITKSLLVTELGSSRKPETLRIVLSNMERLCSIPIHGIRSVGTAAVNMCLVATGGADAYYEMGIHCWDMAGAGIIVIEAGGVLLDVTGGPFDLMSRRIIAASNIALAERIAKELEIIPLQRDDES
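In this qHTS, compounds (final up to 46 uM) act on CHO-M1 cells that are then activated through the M1 receptor with carbachol, in pH 7.4 buffer containing 50 mM LiCl, for 30 min. IP1 accumulation is quantified by the IP-One immunoassay.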
ALOX15B inhib – 15-hLO-2 (ALOX15B) enzyme inhibition; AID 881; O15296; actives 0.56% (n = 110,000); purified 15hLO-2, xylenol orange hydroperoxide absorbance; Potency, µM (titrated, usually from 57.1 µM), inactives show top-dose activity change, negative = inhibition, usual class: inhibitors; also: potency is read from the fitted curve at half-maximal effect; nearly all actives have a fitted effect of over 60% in size
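Read-out: hydroperoxide product oxidises ferrous iron, measured as xylenol orange complex via the 573-to-405 nm absorbance ratio after 30 min. Reaction: 50 nM enzyme, 15 min compound preincubation, 45 uM arachidonic acid, 90 min RT, Hepes pH 7.5 with Triton X-100.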
PNC inhibitor – inhibitors of perinucleolar compartment assembly; PC3M PTB-GFP, PNC prevalence imaging, 16 h; active compounds read low; activity change (PNC), negative = inhibition, % at 10 µM; actives 3.1% (n = 140,000); AID 2417;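 active = readout at or below -70, meaning at least 70% loss of cells showing the perinucleolar compartment, a nuclear body marking cancer cells; inconclusive = readout between -30 and a set limit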;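 also: plate controls were DMSO wells for no effect and camptothecin positive control wells for full effect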
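PC3M cells stably expressing PTB-GFP, 750–1000 cells/well, treated 16 h at 37 °C with compound (23 nl of library stock), in duplicate. After paraformaldehyde fixation and Hoechst stain, imaged at 20x; PNC prevalence scored by image analysis.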
12-hLO inh – inhibitors of human 12-lipoxygenase (ALOX12). P18054. purified 12-hLO, xylenol orange hydroperoxide absorbance. Potency, µM (doses to about 57.1 µM), for inactives: at the highest dose activity change, negative = inhibition, actives largely listed as inhibitors. actives 0.12% (n = 150,000). AID 1452; also: potency is read from the fitted curve at half-maximal effect; nearly all actives have a fitted effect of over 55% in size
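Purified human 12hLO (150 nM final) was preincubated with compounds for 15 min at room temperature in 25 mM Hepes pH 7.0, 0.01% Triton X-100, then reacted with 40 uM arachidonic acid for 30 min. Hydroperoxide was detected with ferrous iron/xylenol orange.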
HPGD inh – blocks human HPGD enzyme activity; purified HPGD, NADH fluorescence kinetic, PGE2 substrate; AID 894; actives 4.3% (n = 150,000); P15428; Potency, µM, for inactives: at the top dose activity change, negative = inhibition, actives largely listed as inhibitors; active = well fitted inhibition curve with a large enough effect, not every such curve was filed as active; inconclusive = small, poorly fitted or top-dose-only effect, or another doubt; inactive = no such curve, though single readings can be large or run the other way; also: potency is read from the fitted curve at half-maximal effect
Target sequence (P15428 whole entry, looked up): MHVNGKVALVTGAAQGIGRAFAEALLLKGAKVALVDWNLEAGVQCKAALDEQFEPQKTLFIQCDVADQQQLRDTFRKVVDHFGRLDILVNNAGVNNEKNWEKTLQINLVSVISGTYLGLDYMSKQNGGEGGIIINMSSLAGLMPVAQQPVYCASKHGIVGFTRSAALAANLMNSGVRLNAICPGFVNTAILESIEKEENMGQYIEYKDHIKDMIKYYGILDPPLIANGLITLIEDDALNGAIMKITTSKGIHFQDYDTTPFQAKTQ
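NADH formation kinetics: reaction with 30 uM PGE2 and 1 mM NAD+ (final), 20 nM enzyme, Tris-HCl pH 8 with Tween 20, after 15 min compound preincubation at room temperature. Fluorescence change, last versus first of five reads.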
* marks the source's active call; other numbers are inactive results; ! = a repeat was not active; [ ] = another dose, or the depositor's remark. An excerpt weighted towards active compounds, which were near 5.4% of everything screened. Unless noted, calls follow the shape of the dose curve; as a rule, active = well fitted curve in the direction sought with a large enough effect; inconclusive = small, poorly fitted or top-dose-only effect, or another doubt; inactive = no such curve, though single readings can be large; an effect the other way counts as inactive or inconclusive. Unless noted, % is scaled to controls: 0 for no effect and ±100 for the full control effect.

CC(Nc1oc(-c2ccccc2)nc1-c1cccc2ccccc12)c1ccccc1 (stereo not given) was read as IMPase Li cell 1%, 12-hLO inh -5% and HPGD inh -4%.
Cc1c(C(=O)OCC(=O)c2ccc3c(c2)OCCO3)oc2ccccc12 was read as IMPase Li cell -8%[38.3 µM], IMPase inh -2, ALOX15B inhib 0%, PNC inhibitor -13, 12-hLO inh -1% and HPGD inh -11%.
Screening O=C(C1CCN(S(=O)(=O)c2cccnc2)CC1)N1CCCCC1 returned IMPase Li cell 16%[38.3 µM], IMPase inh -4, ALOX15B inhib -3%, PNC inhibitor 4, 12-hLO inh 3% and HPGD inh 20µM*.
`CC(/C=N/NC(=O)c1ccncc1)=C\c1ccc(C(C)C)cc1` gave IMPase inh 0, ALOX15B inhib 3%, PNC inhibitor inconclusive and 12-hLO inh -8%.
`CCOC(=O)/C(C#N)=C1/C=Cc2ccccc2N1CC` gave IMPase Li cell -12%[38.3 µM], IMPase inh 3, ALOX15B inhib -20%, PNC inhibitor -99*, 12-hLO inh -19% and HPGD inh -17%.
`Cn1nnc2sc3c(c2c1=O)CCCC3` gave IMPase Li cell 11%[38.3 µM], IMPase inh 1, ALOX15B inhib 3%, PNC inhibitor inconclusive, 12-hLO inh -7% and HPGD inh 32µM*.
Screening COCC(C)n1c(SCC(=O)N2CCCCC2)nc2ccccc2c1=O (stereo not given) returned IMPase Li cell 13%[38.3 µM], IMPase inh 8, ALOX15B inhib -5%, PNC inhibitor 14, 12-hLO inh -1% and HPGD inh -13%.
CC1=C(C(=O)OC2CCCC2)C(c2ccccc2Cl)CC(=O)N1 (stereo not given) was read as IMPase inh 7.
`Cc1oc2c(c1C(=O)N1CCC(C)CC1)C(=O)c1ccccc1C2=O` gave IMPase Li cell 6%, PNC inhibitor -12, 12-hLO inh 0% and HPGD inh -2%.
Screening O=C(C(Cc1ccccc1)N1C(=O)c2ccccc2C1=O)N1CCc2ccccc21 (stereo not given) returned IMPase Li cell 16%, IMPase inh 0, PNC inhibitor -100*, 12-hLO inh 1% and HPGD inh -8%.
COc1ccc2c(C(=O)CN(C)C3CCCCC3)c[nH]c2c1 was read as IMPase Li cell -5%, IMPase inh -4, PNC inhibitor -100*, 12-hLO inh -4% and HPGD inh -15%.
CCNc1ncc2nc(-c3cc(F)cc(F)c3)c(=O)n(CCOC)c2n1 was read as IMPase Li cell -8% and ALOX15B inhib 0%.
O=C(COC(=O)/C=C/c1cccc(Cl)c1)NCCC1=CCCCC1 was read as IMPase Li cell -8%, IMPase inh 3, PNC inhibitor inconclusive, 12-hLO inh 2% and HPGD inh 1%.
Screening CS(=O)(=O)Nc1ccc(Nc2c3ccccc3nc3ccccc23)cc1 returned IMPase Li cell 0%, ALOX15B inhib inconclusive, 12-hLO inh -3%[11.4 µM] and HPGD inh -13%.
For OCCN1CCN(Cc2cc(Br)cc(Br)c2O)CC1 the results were IMPase Li cell 32%[38.3 µM], IMPase inh 0, ALOX15B inhib 0%, PNC inhibitor -19, 12-hLO inh 2% and HPGD inh -4%.
For CCOC(=O)N1CCC(NC(=O)CCC(=O)N2CC(C)Oc3ccccc32)CC1 (stereo not given) the results were IMPase Li cell -4%[38.3 µM], IMPase inh 7, ALOX15B inhib -8%, PNC inhibitor inconclusive, 12-hLO inh -2% and HPGD inh -6%.
`CCN(CC)C(=O)C1CCN(c2ncnc3c2cnn3-c2ccc(C)cc2C)CC1` gave IMPase Li cell 12%[38.3 µM], IMPase inh 3, ALOX15B inhib 7%, PNC inhibitor -24, 12-hLO inh -2% and HPGD inh 22µM*.
COCC(C)n1c(SCC(=O)N2CCc3ccccc3C2)nc2ccccc2c1=O (stereo not given) was read as IMPase Li cell 6%, PNC inhibitor -121*, 12-hLO inh -4% and HPGD inh -12%.
Screening Cc1ccc(-c2cc(C(=O)NCC3CCCO3)no2)cc1 (stereo not given) returned IMPase Li cell 14%[38.3 µM], IMPase inh -15, ALOX15B inhib -4%, PNC inhibitor -1, 12-hLO inh 2% and HPGD inh 14µM*.
`Cc1ccc(S(=O)(=O)N(CC(=O)Nc2cccnc2)c2cc(Cl)ccc2C)cc1` gave IMPase inh 1.
Screening CCCCCCSc1nnc2[nH]c(=O)cc(N)n12 returned IMPase Li cell 4%, PNC inhibitor 13, 12-hLO inh 4% and HPGD inh 11µM*.
Screening COc1cc(=O)n2c(n1)SCCC2 returned IMPase Li cell -4%[38.3 µM], IMPase inh 5, ALOX15B inhib 5%, PNC inhibitor 60, 12-hLO inh 3% and HPGD inh -5%.
CCC(=O)Nc1cccc2ccccc12 was read as IMPase Li cell 1%.
Cc1ccccc1NC(=O)CC1(c2ccc(N(C)C)cc2)C(=O)c2ccccc2C1=O was read as IMPase Li cell 10%[38.3 µM], IMPase inh 0, ALOX15B inhib -7%, PNC inhibitor -90*, 12-hLO inh -1% and HPGD inh -20%.
Screening COc1ccccc1OCC(=O)NCc1ccco1 returned IMPase Li cell -8%[38.3 µM], IMPase inh 1, ALOX15B inhib 9%, PNC inhibitor 14, 12-hLO inh 2% and HPGD inh inconclusive.
Screening Cc1ccc(C(=O)Nc2sc3c(c2C(=O)O)CCCCC3)o1 returned IMPase Li cell inconclusive, IMPase inh -7, ALOX15B inhib -9%, PNC inhibitor inconclusive, 12-hLO inh -3% and HPGD inh 14µM*.
For N=C(N)SCCSC(=N)N the results were IMPase Li cell -2%, ALOX15B inhib 5%[11.4 µM], 12-hLO inh -4%[11.4 µM] and HPGD inh -12%.
`Cc1cccc(C)c1NC(=S)NCCc1ccccn1` gave IMPase Li cell -11%, PNC inhibitor -105*, 12-hLO inh -1% and HPGD inh -9%.
For O=C(O)CC[C@@H](NC(=O)c1ccccc1C(=O)O)C(=O)O the results were IMPase inh 7, ALOX15B inhib 7% and 12-hLO inh 0%.
`C/C(=N\Nc1ccccn1)c1ccc(S(=O)(=O)NCc2ccco2)cc1` gave IMPase Li cell 5%, PNC inhibitor -83*, 12-hLO inh -3% and HPGD inh -13%.
For CCSc1nc(O)c(C2OC(=O)c3c2ccc(OC)c3OC)c(=O)n1CC (stereo not given) the results were IMPase inh 9, ALOX15B inhib -10%, PNC inhibitor -122* and 12-hLO inh 1%.
